rRNA inh HTS – inhibits bacterial ribosomal RNA function over humanized ribosomes; E. coli WT GFP vs humanized-ribosome RFP mutants, fluorescence, 24 h; hits give low values; DMSO median 0, no signal -100; GFP signal change (wild-type ribosome), % (concentration not given with the values); 1.6% of 350,000 active;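 active means significant combined selectivity score with lowered wild-type GFP, culture density cut under 30%, mutant RFP and density less affected; inactive means any of these conditions unmet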
ADAM10 inh – inhibitors of human ADAM10. recombinant ADAM10, EDANS/DABCYL FRET peptide cleavage, 3 h. inhibition, % at 7 µM. 0.62% of 370,000 active;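 active means inhibition above a per-campaign cutoff equal to the mean of compounds falling between control-based bounds plus 3 SD, cut at about 20% in these data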;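 further: 0% = DMSO wells while the 100% control is not disclosed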
FGF22 binding – shifts melting point of recombinant human FGF22; Q9HCT0; recombinant FGF22 thermal shift, SYPRO orange fluorescence; percent of sucrose octasulfate shift, DMSO zero; activity (Tm shift, normalised), % at 9.99 µM; 1.5% of 340,000 active; AID 651658;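 active means mean Tm shift, scaled 0 neutral to 100 positive control, at about 1.3% or above, every replicate too, limit read from the data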
Target sequence (Q9HCT0 whole entry, looked up): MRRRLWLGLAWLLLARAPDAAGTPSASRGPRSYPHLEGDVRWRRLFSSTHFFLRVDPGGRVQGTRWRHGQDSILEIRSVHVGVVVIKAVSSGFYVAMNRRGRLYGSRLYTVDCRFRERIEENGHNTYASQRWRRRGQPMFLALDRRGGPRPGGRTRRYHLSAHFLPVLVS
ADAM17 inh – inhibits human ADAM17 | P78536 | recombinant ADAM17, EDANS/DABCYL FRET peptide cleavage | inhibition, % at 6.95 µM | 0.83% of 370,000 active;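 active means inhibition above the mean of compounds lying between control limits plus 3 SD, set per campaign, cut at about 8.5% in these data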;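 further: 0% = DMSO-only wells as the low control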
proKLK7 act – activators of human kallikrein-7 zymogen; activation, % at 7 µM; purified proKLK7, EDANS-DABCYL substrate fluorescence; 100% is mature enzyme control, 0% vehicle; AID 652039; 0.9% of 370,000 active;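 active means activation above the mean of all tested compounds plus 3 SD, computed per campaign excluding outliers beyond control limits, cut at about 13% in these data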
Target sequence (P49862 whole entry, looked up): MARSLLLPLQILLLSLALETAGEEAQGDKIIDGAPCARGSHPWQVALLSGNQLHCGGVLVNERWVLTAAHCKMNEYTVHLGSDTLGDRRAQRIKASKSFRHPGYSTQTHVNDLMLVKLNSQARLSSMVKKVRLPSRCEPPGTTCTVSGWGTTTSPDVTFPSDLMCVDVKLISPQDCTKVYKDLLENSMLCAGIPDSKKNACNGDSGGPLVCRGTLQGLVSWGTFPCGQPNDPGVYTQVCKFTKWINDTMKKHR
Active calls of the source: *; x = no result given. Only some compounds are listed: those with a hit (about 3.8% of all), similar ones and a draw of the others.

SMILES	rRNA inh HTS	ADAM10 inh	FGF22 binding	ADAM17 inh	proKLK7 act
Cc1cc(C)cc(NC2=CC(=O)CC(c3ccco3)C2)c1 (stereo unspecified)	x	-6	x	-2	0
Oc1ccc(/C=N/Nc2ccnc3cc(Cl)ccc23)c(O)c1	-33*	-2	0	-2	-2
COC(=O)[C@@]1(Cc2ccccc2)[C@H]2C(=O)N(Cc3ccccc3)C(=O)[C@H]2[C@H]2CN=C(SCc3ccccc3)N21	-13	3	0	5	0
CCC(=O)N1CC2(C1)CN(C(=O)Nc1ccccc1F)[C@@H](CO)c1[nH]c3cc(OC)ccc3c12	2	x	0	x	x
O=c1c(Cc2ccc(Cl)cc2Cl)c(O)ccn1Cc1ccncc1	-35*	-8	0	-3	0
CCOC(=O)Cc1cc(=O)n2[nH]c(-c3ccccc3)c(-c3ccccc3)c2n1	5	-81	43*	-35	-3
Nc1ncnc2c1CN(Cc1ccccc1)CC2	15	-6	0	-1	0
Cc1ccc(SCCC(=O)Nc2c(C)n(C)n(-c3ccccc3)c2=O)cc1	x	4	x	-4	0
CC(C)Cn1c(-c2cc(Br)ccc2F)nc2c1c(=O)[nH]c(=O)n2CC(C)C	4	-4	2.3*	-2	0
O=C(CCNC(=O)c1ccccc1)Nc1ccc(F)c(Cl)c1	-2	-4	44*	-1	0
C[C@H]1CN([C@@H](C)CO)C(=O)c2cccc(NC(=O)Nc3ccccc3)c2O[C@@H]1CN(C)S(=O)(=O)c1ccc(Cl)cc1	-3	x	0	x	x
O=S(=O)(Nc1ccc(S(=O)(=O)Nc2ccccc2)cc1)c1ccccc1	x	7	x	1	1
Cc1occc1C(=O)NNC(=S)Nc1cccc([N+](=O)[O-])c1	-19*	3	x	3	-1
C[C@H](CO)N1C[C@H](C)[C@H](CN(C)Cc2ccc(C(F)(F)F)cc2)OCCCC[C@H](C)Oc2ccc(NC(=O)CCCN(C)C)cc2C1=O	-5	x	0	x	x
CN1N=C2c3ccccc3CCCC2C1c1ccc(F)cc1 (stereo unspecified)	-40*	-6	0	-2	0
CN(C(=O)COC(=O)c1cnc(Cl)c(Cl)c1)C1CCS(=O)(=O)C1 (stereo unspecified)	4	3	0	7	0
COc1cc(-c2nc3n(n2)C(c2ccncc2)C2=C(CCCC2=O)N3)cc(OC)c1OC (stereo unspecified)	4	-1	44*	2	0
C[C@H](CO)N1C[C@H](C)[C@H](CN(C)S(=O)(=O)c2ccc(F)cc2)Oc2c(NC(=O)CCCCCC(=O)Nc3ccccc3N)cccc2C1=O	0	x	0	x	x
COC(=O)c1cc(-c2ccc(Cl)cc2)n[nH]1	-12	1	0	-1	1
O=C(CSc1nc2ccccc2s1)Nc1ccc2c(c1)OCO2	-28*	6	0	-2	0
NC(=S)Nc1cc2ccccc2c2ccccc12	x	-109	x	-27	14*
Cc1cccc(OCc2nnc(SC(C)C(=O)O)n2Cc2ccccc2)c1 (stereo unspecified)	-17	2	43*	2	1
Cc1c(Cl)cccc1NC(=S)N(Cc1cccs1)C1CCCC1	-22*	-4	0	-4	0
COc1ccc(NC(=O)Nc2ccc3c(c2)C(=O)N([C@@H](C)CO)C[C@H](C)[C@@H](CN(C)Cc2ccc(Cl)c(Cl)c2)OCCCC[C@@H](C)O3)cc1	-6	x	0	x	x
COc1ccc(S(=O)(=O)N(C)C[C@@H]2Oc3ccc(NC(=O)C4CCCCC4)cc3CC(=O)N([C@H](C)CO)C[C@H]2C)cc1	3	x	0	x	x
SMILES	rRNA inh HTS	ADAM10 inh	FGF22 binding	ADAM17 inh	proKLK7 act
O=C(O)c1ccn2c(C(=O)c3ccccc3)c(-c3ccccc3)cc2c1	-26*	-9	0	-4	0
CCc1cccc(NC(=O)CN(c2ccc(C)cc2)S(=O)(=O)c2c(C)noc2C)c1	-31*	16	0	8	0
Cc1ccccc1C(=O)N/N=C1\SCC(=O)N1Cc1ccco1	10	-3	44*	-4	1
O=c1[nH]cnc2c1c(-c1ccccc1)cn2-c1ccccc1	-31*	-6	0	-1	0
COC(=O)[C@H](CC(C)C)N(CCc1cn(Cc2ccc(C)cc2)nn1)S(=O)(=O)c1ccccc1Br	x	12	x	6	1
O=C(/C=C/c1ccccc1O)c1ccccc1	-19*	-35	0	-11	0
O=C(CSc1ncn[nH]1)NC1CCCc2ccccc21 (stereo unspecified)	-4	12	43*	-1	-1
O=C(NCc1ccncc1)c1cccc(S(=O)(=O)NCc2ccccc2)c1	2	2	0	4	0
CC(=O)NNC(=O)CCn1nnc2ccccc21	x	-3	44*	-6	0
C[C@H](CO)N1C[C@H](C)[C@@H](CN(C)C(=O)NC2CCCCC2)Oc2ccc(NS(=O)(=O)c3ccc(F)cc3)cc2CC1=O	-1	x	0	x	x
O=C(C[C@@H]1CC[C@@H]2[C@H](COC[C@@H](O)CN2Cc2nccs2)O1)NCc1ccccc1F	0	x	0	x	x
COC(=O)C1=NN(C(=O)c2cccc(Cl)c2)C(O)(C(C)(C)C)C1 (stereo unspecified)	x	10	x	0	-1
Cc1cccc(C)c1OCC(=O)Nn1c(=O)[nH]c2ccccc2c1=O	x	-27	43*	-8	-2
CCN1C(=O)C(CC(=O)Nc2ccc(F)cc2)N(CCc2ccc(OC)cc2)C1=S (stereo unspecified)	-35	8	44*	3	0
CCOC(=O)c1c(C)n(-c2ccc(F)cc2)c2ccc(O)cc12	-3	x	x	x	x
COC(=O)[C@]12CCCCC=C1N(Cc1ccccc1)C(=O)[C@H](CC(=O)NCc1ccc(OC)c(OC)c1)C2	-20*	-5	0	-5	0
CCCNc1nc(N2CCCC2)nc(N2CCCC2)n1	-21*	-7	0	-5	0
Cc1nc2ccc(S(=O)(=O)N(C)CC(=O)Nc3ccccc3F)cc2s1	-6	8	44*	2	0
Cc1ccc2[nH]c(CN3CCC(CO)(CC4CCCCO4)CC3)c(C)c2c1 (stereo unspecified)	1	8	43*	-1	1
COc1ccc(Cl)cc1NC(=O)NC(C)C	5	6	0	0	0
C/C(=N\NC(=O)CC#N)c1ccc(Oc2ccccc2)cc1	3	-4	44*	-1	0
COCc1cc(C)nc(OCC(=O)N/N=C/c2ccccc2O)c1C#N	4	-76	44*	-27	-1
CC(C)NC(=O)N1C[C@@H]2C(c3ccc(Br)cc3)[C@H](C1)N2Cc1ccc(F)cc1 (stereo partly specified)	-2	x	x	x	x
